Measurements reported in PubChem BioAssay (Tox21).
Results filed as inconclusive are left out. Active and inactive are the calls of the source. Unless noted, calls come from the whole dose curve; as a rule, active = well fitted curve in the direction sought with a large enough effect in the repeat runs; inconclusive = weak or mixed curves; inactive = no such curve, though single readings can be large; an effect the other way counts as inactive or inconclusive.

Assays:
[1] = biological target: Acetylcholinesterase (Homo sapiens) (UniProt P22303); test: Acetylcholinesterase (AChE) small molecule antagonists: enzyme-based qHTS assay (AID 1347397; calls by dose curve; note: nearly all actives have a fitted effect of over 55% in size; note: potency is the fitted concentration of half-maximal effect); details: Potency: AChE enzyme activity inhibition
Outline: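 Human recombinant acetylcholinesterase; substrate acetylthiocholine; thiocholine quantified with DTNB (colorimetric). Compound preincubation 30 min RT; reaction 10 min RT.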

[2] = biological target: Acetylcholinesterase (Homo sapiens) (UniProt P22303); test: Acetylcholinesterase (AChE) small molecule antagonists: fluorescence cell-based qHTS assay (AID 1347398; calls by dose curve; note: nearly all actives have a fitted effect of over 50% in size; note: potency is the fitted concentration of half-maximal effect); details: Potency: AChE activity
Outline: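 Thiocholine generated from acetylthiocholine by SH-SY5Y cell AChE is detected with Thiolite Green (Ex/Em 490/520 nm) after 40 min at room temperature, following 30 min compound pretreatment at 37 C.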

[3] = biological target: Acetylcholinesterase (Homo sapiens) (UniProt P22303); test: Acetylcholinesterase (AChE) small molecule antagonists: enzyme-based qHTS assay with human liver microsomes (AID 1347399; calls by dose curve; note: nearly all actives have a fitted effect of over 60% in size; note: potency is the fitted concentration of half-maximal effect); details: Potency: qHTS inhibition
Outline: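 Recombinant human AChE (50 mU/mL in the enzyme mix) and human liver microsomes (0.25 mg/mL final) were preincubated with compound and NADPH (0.25 mg/mL final) for 30 min at 37 C. Acetylthiocholine/DTNB was then added; thiocholine was read colorimetrically after 10 min at room temperature.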

[4] = biological target: Cytochrome P450 2D6 (Homo sapiens) (UniProt P10635); test: Cytochrome P450 Family 2 Subfamily D Member 6 (CYP2D6) small molecule antagonists: luciferase reporter qHTS assay (AID 1671196); note: nearly all actives have a fitted effect of over 50% in size; note: potency is the fitted concentration of half-maximal effect
Outline: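 Cell-free P450-Glo system: CYP2D6 with proluciferin substrate was pre-incubated with compound for 10 min, then reacted with NADPH regeneration for 1 h at room temperature. Luciferin product was detected after 20 min, and data were reported as relative luminescence units.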

[5] = biological target: Cytochrome P450 2C19 (Homo sapiens) (UniProt P33261); test: Cytochrome P450 Family 2 Subfamily C Member 19 (CYP2C19) small molecule antagonists: luciferase reporter qHTS assay (AID 1671197); note: nearly all actives have a fitted effect of over 65% in size; note: potency is the fitted concentration of half-maximal effect
Outline: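 Inhibition of CYP2C19 was scored from loss of luminescence in a P450-Glo proluciferin substrate assay, NADPH-started and run 1 h at 37C, with ketoconazole as positive control.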

[6] = biological target: Cytochrome P450 2C9 (Homo sapiens) (UniProt P11712); test: Cytochrome P450 Family 2 Subfamily C Member 9 (CYP2C9) small molecule antagonists: luciferase reporter qHTS assay (AID 1671198); note: nearly all actives have a fitted effect of over 50% in size; note: potency is the fitted concentration of half-maximal effect
Outline: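 CYP2C9 activity was measured with a P450-Glo proluciferin substrate. Enzyme–substrate mix was held with compound for 10 min at room temperature, then NADPH regeneration solution was added for 1 h at 37C. Luciferin product was read as luminescence.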

[7] = biological target: Cytochrome P450 1A2 (Homo sapiens) (UniProt P05177); test: Cytochrome P450 Family 1 Subfamily A Member 2 (CYP1A2) small molecule antagonists: luciferase reporter qHTS assay (AID 1671199); note: nearly all actives have a fitted effect of over 50% in size; note: potency is the fitted concentration of half-maximal effect
Outline: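 P450-Glo CYP1A2 enzyme–proluciferin substrate mix with compound 10 min at room temperature, then NADPH regeneration 1 h at room temperature. Luciferin detection reagent added, luminescence read after 20 min; furafylline positive control.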

[8] = biological target: Cytochrome P450 3A4 (Homo sapiens) (UniProt P08684); test: Cytochrome P450 Family 3 Subfamily A Member 4 (CYP3A4) small molecule antagonists: luciferase reporter qHTS assay (AID 1671201); note: nearly all actives have a fitted effect of over 50% in size; note: potency is the fitted concentration of half-maximal effect
Outline: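 P450-Glo CYP3A4 system with proluciferin substrate; compounds preincubated 10 min RT with enzyme-substrate mix, then NADPH regeneration added for 1 h RT. Detection reagent 20 min, luminescence read as relative luminescence units.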

[9] = biological target: Voltage-gated inwardly rectifying potassium channel KCNH2 (Homo sapiens) (UniProt Q12809); test: Human Ether-a-go-go-Related Gene (hERG) channel small molecule antagonists: fluorescence cell-based qHTS assay (AID 1671200)
Outline: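 U2OS cells expressing the channel were plated at 1000 cells/well, incubated overnight at 37 C, then loaded with FluxOR II thallium-sensitive dye for 1 h at room temperature in the dark, with a further 10 min at room temperature before stimulation.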

Measured: Potency

Chain of Voltage-gated inwardly rectifying potassium channel KCNH2 (Homo sapiens) (Q12809 whole entry, looked up): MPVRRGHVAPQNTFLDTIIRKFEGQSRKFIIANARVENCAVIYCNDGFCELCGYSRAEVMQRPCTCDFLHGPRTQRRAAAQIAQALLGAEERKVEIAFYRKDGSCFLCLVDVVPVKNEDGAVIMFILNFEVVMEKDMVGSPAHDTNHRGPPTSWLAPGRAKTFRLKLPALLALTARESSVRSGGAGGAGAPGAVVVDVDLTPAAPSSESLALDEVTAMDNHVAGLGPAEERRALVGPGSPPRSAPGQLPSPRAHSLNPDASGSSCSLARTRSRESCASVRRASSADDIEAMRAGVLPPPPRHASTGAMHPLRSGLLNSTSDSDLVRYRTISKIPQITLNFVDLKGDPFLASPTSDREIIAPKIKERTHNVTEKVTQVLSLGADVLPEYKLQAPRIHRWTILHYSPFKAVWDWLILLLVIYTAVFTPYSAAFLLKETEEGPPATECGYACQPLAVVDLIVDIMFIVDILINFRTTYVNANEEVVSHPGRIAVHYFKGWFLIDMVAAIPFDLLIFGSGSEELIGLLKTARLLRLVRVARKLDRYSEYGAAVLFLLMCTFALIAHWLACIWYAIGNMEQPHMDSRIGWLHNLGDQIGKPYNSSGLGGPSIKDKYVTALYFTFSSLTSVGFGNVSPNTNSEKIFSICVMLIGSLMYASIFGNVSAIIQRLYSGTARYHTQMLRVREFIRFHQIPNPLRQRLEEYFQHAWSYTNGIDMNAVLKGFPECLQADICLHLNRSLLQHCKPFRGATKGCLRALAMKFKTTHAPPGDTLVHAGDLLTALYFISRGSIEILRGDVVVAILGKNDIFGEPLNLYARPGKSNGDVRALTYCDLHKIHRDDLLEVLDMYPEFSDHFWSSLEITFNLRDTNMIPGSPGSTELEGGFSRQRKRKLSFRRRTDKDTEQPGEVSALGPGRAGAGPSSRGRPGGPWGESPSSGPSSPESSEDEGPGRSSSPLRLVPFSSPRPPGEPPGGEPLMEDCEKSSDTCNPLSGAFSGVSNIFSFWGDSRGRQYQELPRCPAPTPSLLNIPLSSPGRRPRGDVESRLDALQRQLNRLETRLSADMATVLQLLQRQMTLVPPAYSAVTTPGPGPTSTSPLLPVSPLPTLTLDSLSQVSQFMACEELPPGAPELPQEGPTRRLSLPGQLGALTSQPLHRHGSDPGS
Chain of Cytochrome P450 3A4 (Homo sapiens) (P08684 whole entry, looked up): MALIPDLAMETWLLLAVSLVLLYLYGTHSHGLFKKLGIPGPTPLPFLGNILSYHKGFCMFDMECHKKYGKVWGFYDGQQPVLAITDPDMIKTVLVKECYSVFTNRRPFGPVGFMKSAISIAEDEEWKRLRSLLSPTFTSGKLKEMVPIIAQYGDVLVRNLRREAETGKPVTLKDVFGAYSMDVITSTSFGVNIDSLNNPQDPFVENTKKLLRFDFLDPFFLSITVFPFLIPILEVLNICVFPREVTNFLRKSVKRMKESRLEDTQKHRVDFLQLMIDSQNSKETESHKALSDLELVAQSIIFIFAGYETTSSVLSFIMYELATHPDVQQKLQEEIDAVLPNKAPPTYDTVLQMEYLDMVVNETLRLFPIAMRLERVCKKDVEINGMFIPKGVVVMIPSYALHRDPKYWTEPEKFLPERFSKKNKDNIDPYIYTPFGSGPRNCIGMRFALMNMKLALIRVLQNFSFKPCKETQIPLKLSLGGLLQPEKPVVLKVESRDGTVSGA
Chain of Cytochrome P450 1A2 (Homo sapiens) (P05177 whole entry, looked up): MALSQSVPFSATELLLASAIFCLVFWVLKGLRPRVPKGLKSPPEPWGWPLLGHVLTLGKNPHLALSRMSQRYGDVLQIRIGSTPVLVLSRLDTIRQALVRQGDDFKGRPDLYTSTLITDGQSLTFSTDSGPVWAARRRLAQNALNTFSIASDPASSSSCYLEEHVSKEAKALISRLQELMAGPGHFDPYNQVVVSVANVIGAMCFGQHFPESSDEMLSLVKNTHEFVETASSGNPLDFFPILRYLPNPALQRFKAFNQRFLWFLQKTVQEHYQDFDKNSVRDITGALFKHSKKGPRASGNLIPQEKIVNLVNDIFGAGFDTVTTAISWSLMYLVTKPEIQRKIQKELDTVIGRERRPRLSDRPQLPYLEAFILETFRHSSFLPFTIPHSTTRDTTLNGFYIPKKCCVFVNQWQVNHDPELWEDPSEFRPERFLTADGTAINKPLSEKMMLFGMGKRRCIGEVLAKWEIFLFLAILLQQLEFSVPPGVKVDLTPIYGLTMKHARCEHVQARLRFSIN
Chain of Cytochrome P450 2C19 (Homo sapiens) (P33261 whole entry, looked up): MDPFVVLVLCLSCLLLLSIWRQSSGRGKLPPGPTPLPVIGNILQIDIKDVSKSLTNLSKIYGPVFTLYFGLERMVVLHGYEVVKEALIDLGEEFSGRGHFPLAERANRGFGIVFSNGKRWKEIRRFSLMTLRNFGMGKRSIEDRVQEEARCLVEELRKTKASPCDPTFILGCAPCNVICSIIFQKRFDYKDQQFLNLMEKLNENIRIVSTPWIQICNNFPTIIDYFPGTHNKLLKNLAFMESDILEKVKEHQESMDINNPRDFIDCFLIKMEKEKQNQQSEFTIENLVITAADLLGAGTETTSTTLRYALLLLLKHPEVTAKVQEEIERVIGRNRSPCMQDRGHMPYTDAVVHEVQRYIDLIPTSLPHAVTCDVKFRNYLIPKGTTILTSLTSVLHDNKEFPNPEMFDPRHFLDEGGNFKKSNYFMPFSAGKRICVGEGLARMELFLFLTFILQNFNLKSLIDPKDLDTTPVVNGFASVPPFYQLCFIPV
Chain of Acetylcholinesterase (Homo sapiens) (P22303 whole entry, looked up): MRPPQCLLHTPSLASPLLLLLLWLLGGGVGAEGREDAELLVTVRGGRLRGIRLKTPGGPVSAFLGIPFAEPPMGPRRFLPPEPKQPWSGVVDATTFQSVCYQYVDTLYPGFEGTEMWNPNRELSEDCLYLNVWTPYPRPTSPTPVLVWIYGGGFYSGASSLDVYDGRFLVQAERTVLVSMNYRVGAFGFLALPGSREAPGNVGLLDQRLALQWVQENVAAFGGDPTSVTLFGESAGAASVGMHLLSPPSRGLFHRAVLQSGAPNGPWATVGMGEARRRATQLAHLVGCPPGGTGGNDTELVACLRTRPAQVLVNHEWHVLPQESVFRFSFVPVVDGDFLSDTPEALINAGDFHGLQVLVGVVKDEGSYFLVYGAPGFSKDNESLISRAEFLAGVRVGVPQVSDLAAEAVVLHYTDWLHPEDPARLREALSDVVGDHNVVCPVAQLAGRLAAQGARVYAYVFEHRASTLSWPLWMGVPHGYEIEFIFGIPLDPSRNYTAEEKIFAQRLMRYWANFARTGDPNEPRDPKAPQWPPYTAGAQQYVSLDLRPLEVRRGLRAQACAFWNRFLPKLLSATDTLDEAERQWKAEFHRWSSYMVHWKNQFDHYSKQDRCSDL
Chain of Cytochrome P450 2C9 (Homo sapiens) (P11712 whole entry, looked up): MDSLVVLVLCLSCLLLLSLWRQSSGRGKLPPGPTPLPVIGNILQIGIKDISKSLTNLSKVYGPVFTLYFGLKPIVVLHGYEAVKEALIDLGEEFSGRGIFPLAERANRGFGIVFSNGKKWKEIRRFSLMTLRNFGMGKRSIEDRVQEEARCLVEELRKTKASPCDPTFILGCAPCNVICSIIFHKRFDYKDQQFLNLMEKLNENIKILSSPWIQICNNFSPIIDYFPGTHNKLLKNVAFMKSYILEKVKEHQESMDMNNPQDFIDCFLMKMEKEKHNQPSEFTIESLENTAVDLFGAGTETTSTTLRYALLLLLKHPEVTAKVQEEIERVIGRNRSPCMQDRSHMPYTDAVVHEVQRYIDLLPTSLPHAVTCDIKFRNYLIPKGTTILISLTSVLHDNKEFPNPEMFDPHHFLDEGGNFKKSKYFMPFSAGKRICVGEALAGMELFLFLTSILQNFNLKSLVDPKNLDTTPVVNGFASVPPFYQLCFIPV
Chain of Cytochrome P450 2D6 (Homo sapiens) (P10635 whole entry, looked up): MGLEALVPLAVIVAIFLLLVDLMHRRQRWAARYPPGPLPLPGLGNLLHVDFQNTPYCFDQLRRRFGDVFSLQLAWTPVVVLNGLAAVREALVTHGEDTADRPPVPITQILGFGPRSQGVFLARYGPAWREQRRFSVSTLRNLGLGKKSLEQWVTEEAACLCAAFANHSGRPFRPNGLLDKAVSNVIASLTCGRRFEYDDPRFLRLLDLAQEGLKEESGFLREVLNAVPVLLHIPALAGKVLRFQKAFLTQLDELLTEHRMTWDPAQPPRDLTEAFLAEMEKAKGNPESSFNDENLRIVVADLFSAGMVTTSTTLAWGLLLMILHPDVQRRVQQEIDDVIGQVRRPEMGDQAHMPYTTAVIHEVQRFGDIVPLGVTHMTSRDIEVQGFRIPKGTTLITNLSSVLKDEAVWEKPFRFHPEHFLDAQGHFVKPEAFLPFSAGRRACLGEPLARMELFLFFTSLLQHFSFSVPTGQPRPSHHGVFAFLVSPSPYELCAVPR

CCCCc1c(C)nc(NCC)[nH]c1=O
active: [5] 79.6 µM | [7] 17.8 µM
inactive: [1] | [2] | [3] | [4] | [6] | [8]

C1CCC(C2CCCCC2)CC1
inactive: [1] | [2] | [3] | [4] | [5] | [6] | [9] | [8]

COc1ncc(F)c2nc(S(=O)(=O)Nc3c(F)cccc3F)nn12
inactive: [1] | [2] | [3] | [4] | [5] | [7] | [9] | [8]
active: [6] 22.6 µM

CCOP(=S)(OCC)Oc1ncn(-c2ccccc2)n1
active: [1] 71 µM | [2] 35.6 µM | [3] 3.17 µM | [5] 1 µM | [6] 0.502 µM | [7] 1.78 µM | [8] 2.52 µM
inactive: [4] | [9]

CCOC(=O)N(C)C(=O)CSP(=S)(OCC)OCC
active: [4] 28.3 µM | [5] 0.126 µM | [6] 0.71 µM | [7] 3.17 µM | [8] 2.24 µM
inactive: [1] | [2] | [3] | [9]

CCCSP(=O)(OCC)Oc1ccc(Br)cc1Cl (stereo not given)
inactive: [8]
active: [1] 3.87 µM | [2] 0.866 µM | [3] 2.74 µM | [4] 15.4 µM | [5] 3.45 µM | [6] 10.9 µM | [7] 4.34 µM

[O]=[Cd]
inactive: [1] | [2] | [3] | [4] | [5] | [6] | [7] | [9] | [8]

c1cc[c]([Hg][c]2ccccc2)cc1
inactive: [1] | [2] | [3] | [9] | [8]
active: [4] 1 µM | [5] 22.4 µM | [6] 31.7 µM | [7] 10 µM

CNNC
active: [4] 65.4 µM
inactive: [1] | [2] | [3] | [5] | [6] | [9]

O=C(Oc1ccc(Br)cc1)N1CCN2CCC1CC2
inactive: [1] | [2] | [3] | [4] | [5] | [6] | [7] | [8]

Cc1ncc2n1-c1ccc(Cl)cc1C(c1ccccc1F)=NC2
active: [5] 15.5 µM | [6] 17.4 µM
inactive: [1] | [2] | [3] | [4] | [9]

C=CC1CC=CCC1 (stereo not given)
inactive: [1] | [2] | [3] | [4] | [5] | [6] | [9] | [8]

COc1cc(C[C@@H](C)N)c(OC)cc1C
inactive: [1] | [2] | [3] | [5] | [6] | [9] | [8]
active: [4] 47.9 µM

O=C(CCN1CC1)OCC(CO)(COC(=O)CCN1CC1)COC(=O)CCN1CC1
inactive: [1] | [2] | [3] | [4] | [5] | [6] | [9] | [8]

O=S(=O)(O)C(F)(F)C(F)(F)C(F)(F)C(F)(F)C(F)(F)C(F)(F)F
inactive: [1] | [2] | [3] | [4] | [7] | [8]
active: [5] 79.6 µM | [6] 1.12 µM

ClCC(Cl)(Cl)Cl
inactive: [1] | [2] | [3] | [4] | [5] | [6] | [7] | [9] | [8]

CN1CCN(C(=O)O[C@H]2c3nccnc3C(=O)N2c2ccc(Cl)cn2)CC1
inactive: [1] | [2] | [3] | [4] | [5] | [6] | [8]
active: [7] 27.5 µM

COc1cc(OC)nc(Oc2cccc(Oc3nc(OC)cc(OC)n3)c2C(=O)O)n1
inactive: [1] | [2] | [3] | [4] | [5] | [6] | [7] | [8]

Fc1ccc(C2(Cn3cncn3)OC2c2ccccc2Cl)cc1 (stereo not given)
inactive: [1] | [2] | [3]
active: [4] 39.9 µM | [5] 0.252 µM | [6] 5.64 µM | [7] 5.03 µM | [8] 0.894 µM

COP(N)(=S)Oc1ccccc1C(=O)OC(C)C (stereo not given)
active: [3] 2.83 µM | [4] 31.7 µM | [5] 0.178 µM | [6] 6.33 µM | [7] 2 µM | [8] 2 µM
inactive: [1] | [2]

CC(C=O)Cc1ccc2c(c1)OCO2 (stereo not given)
active: [4] 63.3 µM | [5] 20 µM | [6] 15.9 µM | [7] 6.33 µM | [8] 11.2 µM
inactive: [1] | [2] | [3] | [9]

O=[N+]([O-])c1cccc(O)c1
inactive: [1] | [2] | [3] | [4] | [5] | [6] | [9] | [8]

COc1cc(OC)nc(NC(=O)NS(=O)(=O)c2ncccc2C(=O)N(C)C)n1
inactive: [1] | [2] | [3] | [4] | [5] | [6] | [9] | [8]

O=C(O)c1ccc2[nH]cc(CCCCN3CC=C(c4ccccc4)CC3)c2c1
inactive: [1] | [2] | [3] | [6] | [7] | [9] | [8]
active: [4] 12.3 µM

O=C1OC(c2ccc(O)c(S(=O)(=O)O)c2)(c2ccc(O)c(S(=O)(=O)O)c2)c2c(Br)c(Br)c(Br)c(Br)c21
inactive: [1] | [2] | [3] | [4] | [5] | [7] | [9] | [8]
